Potency data for 40 molecules are collected here from PubChem BioAssay AID504895 (National Center for Advancing Translational Sciences (NCATS), 2011).

Inconclusive results are not listed. Where a call stands in place of a potency, no number is given. Active and inactive are the calls of the source. Calls come from the whole dose curve; as a rule, active = well fitted curve in the direction sought with a large enough effect; inconclusive = small, poorly fitted or top-dose-only effect, or another doubt; inactive = no such curve, though single readings can be large or run the other way.

Chain of Protein phosphatase EYA2 (Homo sapiens) (O00167 whole entry, looked up): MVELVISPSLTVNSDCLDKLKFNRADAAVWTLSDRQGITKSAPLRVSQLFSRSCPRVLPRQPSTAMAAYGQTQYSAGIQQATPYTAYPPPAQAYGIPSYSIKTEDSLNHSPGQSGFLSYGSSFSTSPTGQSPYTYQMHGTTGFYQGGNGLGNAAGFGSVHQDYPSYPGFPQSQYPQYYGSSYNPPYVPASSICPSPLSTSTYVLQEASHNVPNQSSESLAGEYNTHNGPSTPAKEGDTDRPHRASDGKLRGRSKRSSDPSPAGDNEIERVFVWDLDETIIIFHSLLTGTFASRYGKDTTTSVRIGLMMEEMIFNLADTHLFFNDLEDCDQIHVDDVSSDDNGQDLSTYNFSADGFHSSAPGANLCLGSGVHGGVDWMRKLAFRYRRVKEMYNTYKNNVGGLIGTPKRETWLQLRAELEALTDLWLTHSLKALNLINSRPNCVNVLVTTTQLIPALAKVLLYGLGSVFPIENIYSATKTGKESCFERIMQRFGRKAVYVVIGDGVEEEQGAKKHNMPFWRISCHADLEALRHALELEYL

The target of the test is Protein phosphatase EYA2 (Homo sapiens) (UniProt O00167). The test is described as follows: Inhibitors of Eya2ED: Hit Confirmation in Primary Screen. The conditions noted are these: Recombinant Eya2ED, OMFP fluorescence phosphatase assay; series mostly up to 76.9 µM. The source says:
The Eya proteins (Eya1-4) were originally identified as essential co-activators of the Six1 transcription factor. […] Knockdown of Six1 decreases cancer cell proliferation and metastases in several different cancer models. […] A fluorescence-based HTS assay has been perfomed against the Molecular Libraries Small Molecule Repository (MLSMR) and has the AID 488837 in this database. After completion of the primary screen, hits were re-ordered and tested again in the primary screen in a 12 point titration. NIH Chemical Genomics Center [NCGC] NIH Molecular Libraries Probe Centers Network [MLPCN] MLPCN Grant: DA030559-01 Assay Submitter (PI): Rui Zhao, University of Colorado, Denver
The Eya2 enzyme was kindly provided by the laboratory of Dr. Rui Zhao. The 3-O-methyl-fluorescein phosphate (OMFP) substrate and all buffer reagents were purchased from Sigma Aldrich. qHTS Assay Setup: 1. Buffer- 50 mM HEPES pH 7.5, 50 mM NaCl, 5 uM MgCl2, 0.05% BSA, 1 mM DTT. 2. OMFP Stock- 10 mM solution prepared in 100% DMSO and stored in single use aliquots at -20C. Assay Procedure- 1. Dispense 1.5 ul per well of Eya2 at 0.2 uM in black medium binding 1536 well Greiner plate 2. Transfer 23 nl of compound and control compound (EGTA) to plate 3. Incubate at ambient for 10 minutes 4. Dispense 1.5 ul per well of OMFP at 50 uM 5. Incubate at ambient for 10 minutes 6. Read on ViewLux using Excitation = 485 nm, Emission = 525 nm
As for `CC(C)CN1C(=O)c2ccc(NC(=O)c3ccccc3F)cc2C1=O`, the Potency entry is “inactive”.

`CCOc1ccc(S(=O)(=O)N2CCN(C(=O)c3sccc3C)CC2)cc1`: the Potency entry is “inactive”.

As to `Cc1ccc2c(c1)CCCN2C(=O)c1cccs1`, the Potency entry was “inactive”.

Take `Cc1nn(-c2nc(-c3ccco3)cc(C(F)(F)F)n2)c(C)c1Cl`: the Potency result is “inactive”.

Regarding `COc1ccc(CCN=C(C)C2=C(O)C(c3ccccc3)OC2=O)cc1OC` (stereo not given), the Potency entry was “inactive”.

Turning to `COc1ccc(/C=C(\C#N)C(=O)OCC(=O)N2CC(C)OC(C)C2)cc1` (stereo not given), the Potency result is “inactive”.

In the case of `Cc1cccn2c(=O)nc(SCC(=O)NCc3ccc(F)cc3)nc12`, the Potency entry was “inactive”.

As to `O=C(COC(=O)c1ccccc1Nc1cccc(C(F)(F)F)c1)NCc1ccco1`, the Potency result was “inactive”.

Consider `CC1(c2ccccc2Cl)NC(=O)N(CC(=O)N2CCc3ccccc3C2)C1=O` (stereo not given), for which the Potency result was “inactive”.

In the case of `COc1ccc(NC(=O)CSc2nc3[nH]c(=O)[nH]c(=O)c3s2)cc1OC`, the Potency result is “inactive”.

As to `CCOC(=O)C1CCCN(Cc2cc(Br)c(OC)cc2OC)C1` (stereo not given), the Potency entry is “inactive”.

`COc1ccc(C(=O)NCCSCc2ccccc2C)cc1`: the Potency entry was “inactive”.

`CC(=O)c1ccc(NC(=O)C2(c3ccccc3)CC2(Cl)Cl)cc1` (stereo not given): the Potency entry was “inactive”.

Consider `Cc1ccc(NC(=O)c2sc(N)nc2-c2ccc([N+](=O)[O-])cc2)cc1C`, for which the Potency result was “inactive”.

With `Cc1cc(C(=O)Nc2ccc(N3CCCCC3)cc2)no1`, the Potency entry is “inactive”.

Take `O=S(=O)(Cc1ccccc1Cl)N1CCN(Cc2ccc3c(c2)OCO3)CC1`: the Potency result was “inactive”.

`Cc1c(NC(=O)C(C)OC(=O)CCC2CCCC2)c(=O)n(-c2ccccc2)n1C` (stereo not given): the Potency result was “inactive”.

With `C#CCOCCOCCOCCNc1nc(N2CCN(C(=O)CCCCCCCCCCNC(=O)[C@H](CCCCN)n3cc(C)nn3)CC2)nc(N2CCN(C(=O)CCCCCCCCCCNC(=O)[C@H](CCCN=C(N)N)n3cc(C[C@@H](C)CC)nn3)CC2)n1`, the Potency was 18.4 µM (active).

Turning to `O=C(Cc1coc2cc(O)ccc12)NNC(=O)c1ccc(Br)s1`, the Potency result was “inactive”.

Regarding `COc1cc(C(=O)Nc2ccc(NC(=O)c3ccccc3Cl)nc2)cc(OC)c1OC`, the Potency entry was “inactive”.

As to `Cc1ccc(OCC(=O)N2c3ccccc3NC(=O)C2(C)C)c([N+](=O)[O-])n1`, the Potency result is “inactive”.

Consider `O=C(Cn1cccc(C(F)(F)F)c1=O)c1ccc(Cl)cc1`, for which the Potency result is “inactive”.

Consider `COc1cccc(-c2cc(C(F)(F)F)nc(N3CCN(c4ccccc4)CC3)n2)c1`, for which the Potency result was “inactive”.

Take `S=C1NC[C@H](CC2CCCCC2)N1CC1CCCCC1`: the Potency entry is “inactive”.

For `COc1cc2c(cc1OC)C(c1c(Cl)cccc1Cl)NC(=O)C2` (stereo not given), the Potency result was “inactive”.

`O=C(CSc1c2c(nc3cc(Cl)ccc13)CCCC2)NCc1ccco1`: the Potency entry was “inactive”.

For `COC(=O)C1OC(OC2CC[C@]3(C)C(CC[C@@]4(C)[C@@H]3CC=C3[C@@H]5CC(C)(C)CC[C@]5(C(=O)OC5OC(CO)C(O)C(O)C5O)CC[C@]34C)C2(C)C)C(O)C(O)C1O[C@H]1OCC(O)C(O)C1O` (stereo not given in full), the Potency result was “inactive”.

As for `CC(C1CC1)N(C(=O)c1ccccc1O)c1ccccc1` (stereo not given), the Potency entry was “inactive”.

With `COc1ccc(-c2nnn(-c3cc(Cl)cc(Cl)c3)c2N)cc1`, the Potency result is “inactive”.

In the case of `Cc1ccc(CCNC(=O)c2cc(C)nn2-c2ccccc2)cc1`, the Potency entry was “inactive”.

Turning to `CC[C@]12c3[nH]c4ccccc4c3CCN1C(=O)C(CC(=O)NCCc1ccccn1)C[C@@H]2C(=O)N1CCN(C(=O)c2ccco2)CC1` (stereo not given in full), the Potency result was “inactive”.

As for `Cc1nnc(SC(C)C(=O)Nc2ccc3ccccc3c2)[nH]c1=O` (stereo not given), the Potency result was “inactive”.

Consider `CC(NC(=S)NNS(=O)(=O)c1ccc(C(C)(C)C)cc1)c1ccccc1` (stereo not given), for which the Potency entry is “inactive”.

Take `Cc1cc(/C=C2\SC(=S)NC2=O)cc(C)c1O`: the Potency result is “inactive”.

With `Cc1cc(C(=O)N/N=C/C=C/c2ccc3c(c2)OCO3)n[nH]1`, the Potency entry is “inactive”.

With `O=C(COC(=O)c1cccnc1Cl)Nc1cc(S(=O)(=O)N2CCCCCC2)ccc1Cl`, the Potency result is “inactive”.

For `O=C(CC(c1ccccc1)c1ccccc1)Nc1ccc(Cl)cn1`, the Potency entry is “inactive”.

In the case of `O=C(C1CCCN(Cc2ccccc2F)C1)N1CCc2ccccc2C1` (stereo not given), the Potency result was “inactive”.

In the case of `O=C(COC(=O)c1cc(S(=O)(=O)N2CCCC2)ccc1O)Nc1ccccc1Br`, the Potency result is “inactive”.

With `CCOc1ccccc1N(CC(=O)Nc1cc(OC)ccc1OC)S(C)(=O)=O`, the Potency entry was “inactive”.
